A short description of assay [1]: inhibitors of TNFa-induced NFkB p65 translocation, primary screen, imaging, HUVEC, MLSMR starter and 10KST1 sets (AID 438;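 active means inhibition above 20% together with a positive visual image hit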;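 further: compound added about 3h40 before a 20 min TNFalpha stimulation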;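 on inhibition: signal is the nuclear over cytoplasmic p65 intensity ratio per well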). As to conditions: HUVEC TNFa-induced p65 nuclear translocation; cell count: measured here: nuclei count (cytotoxicity indicator), at 2.08 µM; inhibition: at 2 µM, stronger effect = higher value, 0% TNFa-plus-vehicle, 100% no-TNFa wells.
A short description of assay [2]: reduction of polyQ htt aggregates in cells – imaging, exon1htt(103Q)mCFP cells, high-content imaging, primary screen (AID 483;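 active means visual image review flags a hit and inhibition of aggregation exceeds 20%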;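 further: compound exposure lasted 3 days before fixation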;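 on nuclei count: percent of the per-plate median nuclei count of sample wells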). Particulars: exon1htt(103Q)mCFP cell line, aggregate imaging, at 2 µM; inhibition of aggregation: stronger effect = higher value; nuclei count: measured here: cell count, toxicity.
Assay [3] is described as follows: endothelial E-selectin expression blockers – imaging, HUVEC, immunofluorescence, MLSMR starter and 10KST1 sets, primary screen (AID 487;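 active means visually confirmed hit in the image check and inhibition above 20%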;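 on inhibition: signal is fraction of cell area covered by stained E-selectin grains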;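 on nuclei count: 100% = median nuclei count of all wells on the same plate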). As to conditions: HUVEC TNFalpha-induced E-selectin immunofluorescence imaging, at 2 µM; inhibition: stronger effect = higher value; nuclei count: measured here: cell number, toxicity.
Assay [4] deals with Voltage-gated potassium channel subunit beta-2 (Rattus norvegicus) (UniProt P62483). The experiment in a line: inhibitors of rat Kvbeta2 reductase activity – biochemical, NADPH fluorescence, primary screen (AID 622;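 active means fluorescence slope higher than the sample average by over 3 SD, cut at about -0.22 in these data, passing the limit was not always enough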;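 further: slope of raw intensity against log time taken from 70 to 1610 s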). Particulars: recombinant KvBeta, 4-cyanobenzaldehyde reduction, at 10 µM, stronger effect = higher value.
For assay [5] the target is unchanged. As to the kind of experiment: enhancers of rat Kvbeta2 NADPH turnover – biochemical, NADPH fluorescence, primary screen (AID 623;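 active means NADPH fluorescence slope more negative than the mean of all samples by about 3 SD, 99.7% confidence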;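 further: fluorescence intensity change per second fitted from 20 to 320 s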). Particulars: Recombinant KvBeta, NADPH fluorescence decrease slope, 10 min; at 10 µM; stronger effect = lower value.
Assay [6] deals with Alpha-2C adrenergic receptor (Homo sapiens) (UniProt P18825). As to the kind of experiment: compounds altering alpha2C-coupled GIRK flux – cell-based, HEK293 alpha2C/GIRK1/2, thallium flux, primary screen (AID 624;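 active means fluorescence slope after compound addition differing from the mean of all screened samples at 99.7% confidence, in either direction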;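 further: slope of fluorescence ratio to pre-addition baseline per second over 15 to 24 s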). Particulars: thallium flux BTC fluorescence, at 10 µM, actives lie on both sides.
The nature of assay [7]: blockers of RIG-like receptor reporter activation – cell-based, Sendai virus stimulus, luciferase, 10K MLSCN set, TLR/RLR signaling modifier project, primary screen (AID 602276;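 active means inhibition at or above 50% at 10 µM; inactive means inhibition below 50%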;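 further: firefly luciferase from ISG56 promoter only with Renilla not read in this screen; 0% = Sendai virus plus DMSO and 100% = medium plus DMSO without virus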). Particulars: HEK293 RL24 IRF3 luciferase reporter, at 10 µM, stronger effect = higher value. (In general: Reporter assays use an easily measured gene product as a stand-in for the process of interest.)
Assay [8] is described as follows: TLR3 IRF3 reporter activation blockers – cell-based, poly I:C stimulus, luciferase, 10K MLSCN set, primary screen (AID 602277). Particulars: HEK293-TLR3 RL24 IRF3 luciferase reporter, at 10 µM, stronger effect = higher value.

Here are results for 14 compounds from PubChem BioAssay.

The source made the active and inactive calls.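 How the source made its calls, unless noted: active means inhibition of the reporter signal at or above 50%; inactive means inhibition below 50%.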

Chain of Alpha-2C adrenergic receptor (Homo sapiens) (P18825 whole entry, looked up): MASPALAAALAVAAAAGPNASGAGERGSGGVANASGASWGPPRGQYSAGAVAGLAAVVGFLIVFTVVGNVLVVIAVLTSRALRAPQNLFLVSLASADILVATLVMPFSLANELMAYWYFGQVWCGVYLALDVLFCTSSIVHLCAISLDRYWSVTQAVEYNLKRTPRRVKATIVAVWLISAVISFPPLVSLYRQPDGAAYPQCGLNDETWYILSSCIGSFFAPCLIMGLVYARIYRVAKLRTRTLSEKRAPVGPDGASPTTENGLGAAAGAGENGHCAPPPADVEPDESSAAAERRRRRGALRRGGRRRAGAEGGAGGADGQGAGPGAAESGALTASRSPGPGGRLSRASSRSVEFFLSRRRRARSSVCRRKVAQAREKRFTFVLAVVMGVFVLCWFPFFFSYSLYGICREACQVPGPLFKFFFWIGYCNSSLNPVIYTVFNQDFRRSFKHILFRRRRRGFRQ
Chain of Voltage-gated potassium channel subunit beta-2 (Rattus norvegicus) (P62483 whole entry, looked up): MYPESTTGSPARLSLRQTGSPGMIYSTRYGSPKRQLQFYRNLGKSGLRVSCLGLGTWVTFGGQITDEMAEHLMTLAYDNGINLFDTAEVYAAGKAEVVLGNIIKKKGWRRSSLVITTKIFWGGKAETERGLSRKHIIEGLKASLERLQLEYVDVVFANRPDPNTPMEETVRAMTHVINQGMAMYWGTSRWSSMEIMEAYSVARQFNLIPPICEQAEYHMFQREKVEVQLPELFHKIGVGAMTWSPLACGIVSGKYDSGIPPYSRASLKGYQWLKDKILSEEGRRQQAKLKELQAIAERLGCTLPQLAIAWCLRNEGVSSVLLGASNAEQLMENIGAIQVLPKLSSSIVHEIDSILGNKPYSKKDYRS

For `CC(C)(C)NC(=O)Cn1c(=O)oc2ccc(Cl)cc21`, in assay [1], the cell count amounted to 676. For the same compound, the inhibition in assay [1] is 0% (inactive); in assay [3] it was -47.1% (inactive); in assay [7], 0.919% (inactive); in assay [8], 20.8% (inactive). The inhibition of aggregation in assay [2] is 1.8% (inactive). For the same compound, the results for the nuclei count in assay [2] and in assay [3] were 116% and 106%, respectively. The fluorescence slope in assay [4] was -0.407 (inactive). In addition, the NADPH fluorescence slope in assay [5] was 6.2e-05 (inactive). For the same compound, in assay [6], the slope is 0.00569 (inactive).
In the case of `O=C(COC(=O)c1cncc(Br)c1)NCCC1=CCCCC1`, the cell count in assay [1] is 555. Moreover, the inhibition in assay [1] is -7.6% (inactive); in assay [3], -26.8% (inactive); in assay [7] it was 1.87% (inactive); in assay [8], 25.9% (inactive). Further, the inhibition of aggregation in assay [2] is 6% (inactive). Further, the nuclei count was 107% in assay [2] and 116% in assay [3]. Besides, the fluorescence slope in assay [4] was -0.338 (inactive). Also, the NADPH fluorescence slope in assay [5] is -3.9e-05 (inactive). Also, the slope in assay [6] is 0.00679 (inactive).
As to `CCOc1cc(C(=O)Nc2ncccn2)cc(OCC)c1OCC`, the cell count in assay [1] was 280. The inhibition in assay [1] was 6.6% (inactive); in assay [3], -193% (inactive); in assay [7], 8.28% (inactive); in assay [8] it was 27.2% (inactive). Moreover, in assay [2], the inhibition of aggregation was 38% (active). The nuclei count in assay [2] is 103%; in assay [3], 100%. Further, in assay [4], the fluorescence slope was -0.476 (inactive). In addition, the NADPH fluorescence slope in assay [5] is -2.8e-05 (inactive). Further, the slope in assay [6] was 0.0062 (inactive).
With `CCc1ccc(CNCc2cccnc2)cc1`, the cell count in assay [1] is 273. In addition, the inhibition is -1.6% (inactive) in assay [1], -19.3% (inactive) in assay [3], 3.34% (inactive) in assay [7] and 18.6% (inactive) in assay [8]. In addition, the inhibition of aggregation in assay [2] is 18% (inactive). Besides, the nuclei count in assay [2] was 101%; in assay [3], 116%. For the same compound, the fluorescence slope in assay [4] was -0.464 (inactive). Besides, the NADPH fluorescence slope in assay [5] was -3e-05 (inactive). For the same compound, in assay [6], the slope is 0.00429 (inactive).
For `O=C1CC(N2CCN(C3CCc4ccccc4C3)CC2)C(=O)N1c1ccccc1` (centres undefined), the cell count in assay [1] amounted to 288. The inhibition in assay [1] was 4% (inactive); in assay [3], 6.6% (inactive); in assay [7], 17.3% (inactive); in assay [8], 28.1% (inactive). For the same compound, in assay [2], the inhibition of aggregation is 0.8% (inactive). Further, the nuclei count in assay [2] came out at 88.6%; in assay [3] it was 121%. The fluorescence slope in assay [4] was -0.378 (inactive). For the same compound, the NADPH fluorescence slope in assay [5] is -9.9e-05 (inactive). Further, in assay [6], the slope is 0.00552 (inactive).
In the case of `COc1cccc(Cn2c(-c3nonc3N)nc3ccccc32)c1`, the cell count in assay [1] amounted to 306. For the same compound, the inhibition is -4.8% (inactive) in assay [1], -97% (inactive) in assay [3], 7.76% (inactive) in assay [7] and 57.2% (active) in assay [8]. Further, the inhibition of aggregation in assay [2] was -97% (inactive). The nuclei count was determined as 1.8% in assay [2] and 113% in assay [3]. Further, the fluorescence slope in assay [4] is -0.556 (inactive). Further, the NADPH fluorescence slope in assay [5] was -8.2e-05 (inactive). In addition, the slope in assay [6] was 0.00614 (inactive).
Regarding `CCN1C(=O)c2ccccc2S(=O)(=O)c2ccc(C(=O)NCc3cccnc3)cc21`, in assay [1], the cell count was determined as 804. The inhibition in assay [1] is -6.4% (inactive); in assay [3], -50.1% (inactive); in assay [7] it was -13.6% (inactive); in assay [8] it was 1.79% (inactive). In assay [2], the inhibition of aggregation was -35.7% (inactive). Further, the nuclei count came out at 107% in assay [2] and 129% in assay [3]. The fluorescence slope in assay [4] was -0.569 (inactive). Also, the NADPH fluorescence slope in assay [5] was -4.8e-05 (inactive). For the same compound, the slope in assay [6] was 0.00634 (inactive).
`CCN(CC)c1ccc(NC(=O)c2nc3nc(C)cc(C(F)F)n3n2)cc1`: the cell count in assay [1] amounted to 650. The inhibition in assay [1] is -1.9% (inactive); in assay [3], -10.1% (inactive); in assay [7], 21.5% (inactive); in assay [8], -6.45% (inactive). The inhibition of aggregation in assay [2] was 14.6% (inactive). The nuclei count stood at 98.5% in assay [2] and 114% in assay [3]. The fluorescence slope in assay [4] is -0.535 (inactive). For the same compound, the NADPH fluorescence slope in assay [5] was -3.4e-05 (inactive). In addition, the slope in assay [6] was 0.00747 (inactive).
On to `OC(COc1ccc2ccccc2c1)CN1CCOCC1` (centres undefined), for which the cell count in assay [1] stood at 780. Moreover, the inhibition in assay [1] was 4.7% (inactive); in assay [3], -44.7% (inactive); in assay [7] it was 3.23% (inactive); in assay [8], 11.9% (inactive). Moreover, the inhibition of aggregation in assay [2] is 3.4% (inactive). Also, the nuclei count was 83% in assay [2] and 95.6% in assay [3]. Also, the fluorescence slope in assay [4] is -0.441 (inactive). In addition, the NADPH fluorescence slope in assay [5] was -8.9e-05 (inactive). Also, the slope in assay [6] was 0.00562 (inactive).
In the case of `CCOC(=O)N1CCN(c2c(N3CCc4ccccc4C3)c(=O)c2=O)CC1`, the cell count in assay [1] was 558. The inhibition in assay [1] was 1.2% (inactive); in assay [3], -46.4% (inactive); in assay [7] it was 10.9% (inactive); in assay [8], 16.4% (inactive). Besides, the inhibition of aggregation in assay [2] was 13.2% (inactive). In addition, the nuclei count turned out to be 102% in assay [2] and 122% in assay [3]. Moreover, in assay [4], the fluorescence slope is -0.538 (inactive). In assay [5], the NADPH fluorescence slope was -2.6e-05 (inactive). Further, in assay [6], the slope was 0.00721 (inactive).
Regarding `Cc1nc2ccccc2c2oc(C(=O)N3CCC(N4CCCCC4)CC3)cc12`, in assay [1], the cell count is 591. Further, the inhibition in assay [1] is -4.4% (inactive); in assay [3], -12.1% (inactive); in assay [7], -0.549% (inactive); in assay [8], 24% (inactive). For the same compound, in assay [2], the inhibition of aggregation is -14.4% (inactive). For the same compound, the results for the nuclei count in assay [2] and in assay [3] were 100% and 119%, respectively. Moreover, in assay [4], the fluorescence slope was -0.602 (inactive). In assay [5], the NADPH fluorescence slope is -3.1e-05 (inactive). The slope in assay [6] is 0.00619 (inactive).
As to `COc1cc(C2CC(=O)NC3=C2C(=O)CC(C)(C)C3)ccc1O` (centres undefined), the cell count in assay [1] turned out to be 380. Also, the inhibition in assay [1] was -2.2% (inactive); in assay [3], 2.8% (inactive); in assay [7] it was 1.82% (inactive); in assay [8], 16.2% (inactive). The inhibition of aggregation in assay [2] was 6.5% (inactive). The nuclei count in assay [2] was determined as 101%; in assay [3], 105%. For the same compound, the fluorescence slope in assay [4] was -0.41 (inactive). The NADPH fluorescence slope in assay [5] is -4.2e-05 (inactive). The slope in assay [6] is 0.00203 (inactive).
For `CC(=O)N(C(C)=O)c1ncc2c([nH]c3ccccc32)c1C#N`, the cell count in assay [1] stood at 320. In addition, the inhibition in assay [1] is 2.1% (inactive); in assay [3], 0.9% (inactive); in assay [7], 11.7% (inactive); in assay [8] it was 15.6% (inactive). In addition, in assay [2], the inhibition of aggregation was -79% (inactive). In addition, the nuclei count stood at 2.8% in assay [2] and 117% in assay [3]. Also, the fluorescence slope in assay [4] is -0.406 (inactive). In assay [5], the NADPH fluorescence slope was -2.2e-05 (inactive). The slope in assay [6] was 0.00457 (inactive).
Consider `CC(=O)Nc1cc2c(nc1C)nc(C)n2Cc1ccc(Br)cc1`, for which the cell count in assay [1] is 419. The inhibition in assay [1] was -1.6% (inactive); in assay [3], -83.5% (inactive); in assay [7], 15% (inactive); in assay [8], -9.25% (inactive). In addition, the inhibition of aggregation in assay [2] is 7.8% (inactive). Besides, the nuclei count in assay [2] amounted to 92%; in assay [3] it was 118%. Moreover, the fluorescence slope in assay [4] is -0.526 (inactive). The NADPH fluorescence slope in assay [5] is -0.000178 (inactive). For the same compound, the slope in assay [6] was 0.00402 (inactive).

Broadly, the inhibition is the relative decrease from the control value, in per cent.
